Publication PMC5540273 (PLoS ONE, 2017)

How the values were obtained:
AAK1 = conditions: concentration: 1 μM, replicates: in singlicate; n = 1
ABL1-nonphosphorylated = conditions: concentration: 1 μM, replicates: in singlicate; n = 1
ABL1-phosphorylated = conditions: concentration: 1 μM, replicates: in singlicate; n = 1
ABL2 = conditions: concentration: 1 μM, replicates: in singlicate; n = 1
ACVR1B = conditions: concentration: 1 μM, replicates: in singlicate; n = 1
YSK4 = test system: T1, YSK4
T1 construct: gene MAP3K19

p38-alpha = test system: T2, p38-alpha
T2 construct: gene MAPK14

p38-beta = test system: T3, p38-beta
T3 construct: gene MAPK11

YANK2 = test system: T4, YANK2
T4 construct: gene STK32B
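For %Inh in this document: KINOMEscan kinase panel screen.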
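For Kd in this document: kd values determined as follow-up on hits from a single-replicate KINOMEscan panel screen.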

SMILES	%Inh (AAK1)	%Inh (ABL1-nonphosphorylated)	%Inh (ABL1-phosphorylated)	%Inh (ABL2)	%Inh (ACVR1B)	Kd (ZAK)	Kd (YSK4)	Kd (p38-alpha)	Kd (p38-beta)	Kd (YANK2)
CS(=O)(=O)CCNCc1nc(-c2ccc3ncnc(Nc4ccc(OCc5ccccc5)c(Cl)c4)c3c2)cs1.Cl [GW582764]	0%	0%	0%	21%	0%					
Cn1cncc1C(=O)NC1CCN(c2ccnc(Nc3ccc(F)cc3)n2)C1 (stereo not drawn) [GSK1379717]	31%	0%	4%	0%	0%	> 10000 nM				
O=C1NC(=O)C(c2ccc(Cl)cc2)=C1Nc1ccc(O)cc1 [SB-340867]	3%	28%	0%	0%	0%					
Cc1c(Cn2c(C)c(C)n3c(=O)cc(N4CCOCC4)nc23)cccc1C(F)(F)F [GSK2328680]	0%	0%	0%	11%	20%					
COc1ccc(CSc2nnc(-c3ccc4nccn4c3)o2)cc1C(F)(F)F	16%	28%	13%	21%	23%		22 nM			
COC(=O)c1cccc(NC(=O)NC2CCN(c3ccnc(Nc4ccc(OC)cc4)n3)C2)c1 (stereo not drawn) [GSK1379746]	18%	0%	0%	13%	0%					
FC(F)(F)c1ccccc1-c1cc(-c2c[nH]nc2-c2ccccn2)ccn1 [GW679396]	21%	0%	0%	1%	0%			310 nM		
O=C(Nc1n[nH]c2nc(-c3cccs3)c(Br)cc12)C1CC1 [SB-735297]	10%	52%	30%	0%	0%		200 nM			
Cc1ccc(NC(=O)Nc2ccc(Cl)c(C(F)(F)F)c2)cc1-c1ccc(C(=O)Nc2ccncc2)cc1 [GSK1398470]	3%	1%	0%	34%	5%			310 nM	90 nM	
Fc1ccc(-c2nc3n(c2-c2ccncc2)CCS3)cc1 [GI98581]	1%	0%	0%	9%	15%			130 nM		
Nc1cccc(-c2ccc3c(N)n[nH]c3c2)n1 [GSK2192730]	56%	10%	0%	0%	0%		130 nM			
Cc1cccc2c(-c3ccncn3)c(-c3ccc(F)cc3)nn12 [GW515532]	0%	0%	0%	2%	2%			1300 nM		
O=C(Nc1n[nH]c2cc(-c3ccsc3)ccc12)C1CC1 [SB-732932]	56%	47%	11%	18%	21%		120 nM			
COc1ccc(CSc2nnc(-c3ccc4ncsc4c3)o2)cc1C(F)(F)F	9%	13%	8%	2%	9%					
COc1ccc(Nc2nccc(N3CCC(NC(=O)C(C)c4ccc(Cl)cc4)C3)n2)cc1 (stereo not drawn) [GSK1379735]	14%	0%	0%	18%	19%					
COc1nccc(-c2c(-c3ccc(F)cc3)ncn2CCCN2CCOCC2)n1 [SB-282852]	0%	55%	41%	49%	0%			160 nM		
COc1cccc(CNC(=O)NC2CCN(c3ccnc(Nc4ccc(F)cc4)n3)C2)c1 (stereo not drawn) [GSK1379723]	6%	0%	1%	8%	0%	> 10000 nM				

SMILES	%Inh (AAK1)	%Inh (ABL1-nonphosphorylated)	%Inh (ABL1-phosphorylated)	%Inh (ABL2)	%Inh (ACVR1B)	Kd (ZAK)	Kd (YSK4)	Kd (p38-alpha)	Kd (p38-beta)	Kd (YANK2)
COc1ccc(Nc2nccc(NCCNC(=O)Nc3cc(C)ccc3C)n2)cc1 [GSK1379899]	0%	0%	0%	5%	0%					
CNC(=O)c1ccc(C)c(-n2c(C)cc(OCc3ccc(F)cc3F)c(Br)c2=O)c1	0%	0%	0%	0%	7%				120 nM	
COc1cccc(C2=C(Nc3cc(Cl)c(O)c(Cl)c3)C(=O)NC2=O)c1 [SB-390767]	0%	0%	4%	19%	0%					
COC(=O)C(Cc1ccccc1)NC(=O)NC1CCN(c2ccnc(Nc3ccc(F)cc3)n2)C1 (stereo not drawn) [GSK1379714]	0%	0%	0%	0%	0%		1400 nM			
Cc1ccccc1Cn1ccn2c(=O)cc(N3CCOCC3)nc12 [GSK2269905]	24%	0%	0%	11%	0%					
COc1cccc(NC(=O)Nc2ccc(C)c(-c3ccc(C(=O)Nc4ccncc4)cc3)c2)c1 [GSK1398474]	0%	4%	0%	21%	0%					
Nc1nccc(-c2c(-c3ccc(F)cc3)ncn2C2CCN(Cc3ccccc3)CC2)n1 [SB-219980]	0%	0%	0%	0%	0%			46 nM		
Cc1ccc(NC(=O)Nc2ccccc2)cc1-c1ccc(C(=O)Nc2ccncc2)cc1 [GSK1398471]	8%	0%	0%	16%	0%		71 nM			
COc1ccc(-c2coc3ccc(-c4nnc(C)o4)cc23)cc1	0%	32%	7%	0%	12%					
Fc1ccc(-c2nn3cccc(F)c3c2-c2ccncc2)cc1 [GW475620]	13%	0%	0%	2%	23%			140 nM		
Cc1ccccc1-c1cc(-c2c[nH]nc2-c2ccccn2)ccn1 [GW680061]	0%	0%	0%	17%	0%			130 nM		
Fc1ccc(-c2nc[nH]c2-c2ccncc2)cc1 [SB-217360]	0%	4%	33%	0%	13%			67 nM		
CC(=O)c1cccc(NC(=O)NC2CCN(c3ccnc(Nc4ccc(F)cc4)n3)C2)c1 (stereo not drawn) [GSK1379710]	16%	0%	0%	0%	0%					
CSc1ccc(-c2nc3n(c2-c2ccncc2)CCC3)cc1 [SKF-105561]	0%	16%	0%	12%	4%					
CNc1nc(-c2ccc3c(N)n[nH]c3c2)cc(N2C[C@@H](C(=O)Nc3ccccc3)CC[C@H]2C)n1 [GSK2298859]	12%	1%	0%	2%	0%					220 nM
c1ccc(-c2ccnc3[nH]ccc23)cc1 [SB-693578]	68%	0%	4%	16%	0%		470 nM			
Cc1ccc(NC(=O)Nc2ccccc2F)cc1-c1ccc(C(=O)Nc2ccncc2)cc1 [GSK1398477]	28%	7%	0%	31%	3%		1500 nM			
